The results in this text go back to PubChem BioAssay AID2705 (National Center for Advancing Translational Sciences (NCATS), 2010).

SMILES strings stand for the structures. The list shows a part of the results. Results filed as inconclusive are left out. Active and inactive are the calls of the source. The call rests on the fitted dose curve; in most records, active means well fitted inhibition curve with a large enough effect; inconclusive means small, poorly fitted or top-dose-only effect; inactive means flat fitted curve, though single readings scatter.

This experiment addresses Dual specificity tyrosine-phosphorylation-regulated kinase 1A (Homo sapiens) (UniProt Q13627). Nature of the experiment: Assay for Inhibitors of Dual-Specificity Tyrosine-(Y)-Phosphorylation Regulated Kinase 1A (Kinase-Glo assay). The following applies: recombinant DYRK1A, Kinase-Glo ATP depletion luminescence. From the text:
NIH Molecular Libraries Probe Production Centers Network [MLPCN] NIH Chemical Genomics Center [NCGC] MLSCN Grant: 1R03MH084827-01 PI Name: Tom Misteli NCGC Assay Overview: The CMGC group of protein kinases which includes CDK-like kinases (Clk) and Dyks are essential kinases found in all eukaryotes. Clks have been implicated to play a role in the regulation of alternative splicing; while Dyrks, in particular over expression of Dyrk1A, has been linked to diseases as Down syndrome (DS; OMIM 190685) and Alzheimer disease (AD; OMIM 104300). Among the members of the CMGC group, the Clks and the Dyrks are very closely related therefore to determine validity and selectivity of an active compound observed in the CLK4 qHTS screen (AID:1770), a bioluminescent counter-screen against Dyrk1A was developed. In addition, potent and selective compounds against Dyrk1A were identified to further assess the role of this enzyme in DS and AD. Dyrk1A (Invitrogen, cat # PV3785) was assayed using ATP and DYRKtide (AnaSpec, cat# 62698) as substrates. Promega Kinase-Glo (cat# V6712) technology was used to detect the residual ATP following kinetic reaction. The Kinase-Glo Plus contains Ultra-Glo [5] luciferase and D-luciferin which generates a bioluminescence signal from the remaining ATP. No enzyme and harmine (Sigma, cat # 286044-1G), a compound shown to inhibit Dyrks were used as a positive control; while DMSO treatment was used as a negative control.
NCGC Assay Protocol Summary: Two uL/well of substrate solution (8uM Dyrktide, 2uM ATP, 25mM Tris-HCl pH 7.5, 10mM MgCl2 , 0.5mM EGTA, 5mM cystein, 0.01% Triton X-100 final concentration) was dispensed into 1536-well assay plates (Greiner, solid white, medium-binding plates) with Aurora Discovery BioRAPTR Flying Reagent Dispenser (FRD, Beckton-Dickenson). Compound solution (23 nL) was transferred to the assay plate using Kalypsys pin tool equipped with a 1536-pin tool. One uL/well enzyme solution (5nM Dyrk1A, 25mM Tris-HCl pH7.5, 10mM MgCl2, 0.5mM EGTA, 5mM cystein, 0.01% Triton X-100 final concentration) was then added using FRD yielding a total kinase reaction volume of 3uL/well. After 2 hours of room temperature incubation, 3uL Kinase-Glo detection reagent was added for a final assay volume of 6uL/well. The plates were spun for 30 seconds (1000 rpm) and incubated at ambient temperature for 2 minutes followed by a luminescence read using Perkin Elmer ViewLux plate reader at 3 seconds exposure time and 2x binning.
Background: Kinase-Glo reads ATP consumption through a luciferase reaction.
In the case of `CN(Cc1cncn1C)c1ncnc2ccc(-c3ccc4c(c3)OCO4)cc12`, the Potency was 2600 nM (active).
Under `Cc1nc(C)c(-c2ccc3ncnc(NCc4ncc[nH]4)c3c2)s1` stands 5190 nM (active); under `Cc1nc(CNc2ncnc3ccc(-c4ccc5c(c4)OCO5)cc23)cs1`, 292 nM (active); under `c1coc(CCNc2ncnc3ccc(-c4ccc5c(c4)OCO5)cc23)c1`, 164 nM (active).
